Experimental data from PubChem BioAssay.
Activity calls are given as the source filed them.

Tests used:
Albumin (Bos taurus) = Albumin (Bos taurus) (UniProt P02769); test: compounds binding labelled BSA control protein – biochemical, small-molecule microarray, Alexa647 label, 635/667 nm fluorescence, artefact control for SMM control protein annotation, profiling panel (AID 1118); settings: BSA-A647 binding, fluorescence 635 nm, higher = more signal;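 further: score merges 667 nm emission intensity and signal-to-noise per printed compound spot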
[1] = probe aXIP binding to arrayed compounds – biochemical, NeuroSMM set, 635/667 nm fluorescence, primary screen (AID 1119); settings: small-molecule microarray, higher = more signal, called active from +8 up or from −8 down;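 further: probe is the protein aXip251-270 applied at 1 µg/mL to compound-printed slides; binding of probe to printed compounds measured as 667 nm fluorescence plus signal to noise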
[2] = probe aNOTCH3 binding on compound microarray – biochemical, small-molecule microarray, 635/667 nm fluorescence, primary screen (AID 1120); settings: higher = more signal;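 further: probe is a biotin-tagged antibody raised against NOTCH3 rather than NOTCH3 protein; score merges spot fluorescence near 667 nm with spot signal to noise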
[3] = probe aNOTCH2 binding on compound microarray – biochemical, small-molecule microarray, 635/667 nm fluorescence, primary screen (AID 1121); settings: higher = more signal;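 further: score merges feature fluorescence read at 667 nm with its signal to noise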
[4] = target: Carbonic anhydrase 2 (Homo sapiens) (UniProt P00918); test: compounds binding carbonic anhydrase 2 – biochemical, small-molecule microarray, Alexa647-labelled CAII, profiling panel (AID 1122); settings: CAII-A647 binding fluorescence, higher = more signal
[5] = COS7 lysate on small-molecule microarray, probe aHis, 635 nm (AID 1123); settings: COS7 cell lysate, fluorescence, higher = more signal;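 further: z-score combines 667nm fluorescence intensity with signal-to-noise per printed compound spot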
[6] = probe aLAP1 signal on lysate-treated microarray – cell lysate, small-molecule microarray, COS7 lysate, primary screen (AID 1124); settings: probe aLAP1, fluorescence, higher = more signal;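 further: lysate comes from COS7 cells expressing LAP1 and is applied at 0.3 µg/mL; score merges spot fluorescence near 667 nm with signal-to-noise over triplicate slides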
Sam68 (KHDRBS1) = test: compounds binding KHDRBS1 protein – biochemical, small-molecule microarray, 635 nm fluorescence, primary screen (AID 1125); settings: higher = more signal;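 further: score merges 667 nm channel intensity with signal to noise over triplicate slides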
[7] = test system: Chordin-like protein 2 (CHRDL2); test: compounds binding chordin-like 2 – biochemical, small-molecule microarray, 635 nm fluorescence, primary screen (AID 1126); settings: fluorescence 635 nm, higher = more signal;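 further: printed compound slides probed with Chrdl2 protein at 4 µg/mL for 1 h at 4 C; score merges 667 nm emission intensity with signal to noise over three replicate slides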
[8] = target: Concanavalin-A (Canavalia ensiformis) (UniProt P02866); test: compounds binding concanavalin A lectin – biochemical, small-molecule microarray, Alexa647 label, 635 nm, artefact control for SMM control protein annotation, primary screen (AID 1127); settings: ConA-A647 binding fluorescence, higher = more signal;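 further: z combines 667 nm emission intensity with signal-to-noise across three replicate slides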
[9] = compounds binding Alexa647 anti-His antibody – biochemical, small-molecule microarray, 635 nm fluorescence, artefact control for SMM control protein annotation, primary screen (AID 1128); settings: higher = more signal;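 further: score merges feature fluorescence with signal-to-noise for each printed compound spot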
[10] = test system: Human papillomavirus type 1a E7 protein (residues 1-88); test: HPV1a E7 small-molecule binders, primary screen, biochemical, small-molecule microarray, residues 1-88, 635 nm (AID 1129); settings: small-molecule microarray binding, fluorescence 635 nm; higher = more signal
[11] = target: Focal adhesion kinase 1 (Homo sapiens) (UniProt Q05397); test: PTK2 protein binding on printed compound slides – biochemical, small-molecule microarray, 635/667 nm fluorescence, BSA, DTT, primary screen (AID 1130); settings: 635 nm fluorescence, higher = more signal;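 further: composite of spot emission at 667 nm and signal to noise over triplicate slides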
[12] = test system: Fibrinogen (Alexa647-labelled); test: Alexa647-fibrinogen binding to printed small molecules – biochemical, small-molecule microarray, 635/667 nm fluorescence, artefact control for SMM control-protein annotation, profiling panel (AID 1131); settings: fibrinogen-A647 binding fluorescence, higher = more signal;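 further: z-score merges 667 nm fluorescence with per-spot signal-to-noise over triplicate slides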
[13] = target: Follistatin (Homo sapiens) (UniProt P19883); test: FST protein binding to printed compounds – biochemical, small-molecule microarray, 635/667 nm fluorescence, primary screen (AID 1132); settings: 635 nm fluorescence, higher = more signal
[14] = target: Fibroblast growth factor 2 (Homo sapiens) (UniProt P09038); test: basic fibroblast growth factor binding to printed compounds – biochemical, small-molecule microarray, 635/667 nm fluorescence, primary screen (AID 1133); settings: FGF2, fluorescence 635/667, higher = more signal
[15] = JC-1 mitochondrial potential readout, lung cancer cells – cell-based, A549, JC-1 fluorescence, basal, 24 h, 100 nL, profiling panel (AID 1138); settings: higher = more signal;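 further: A549 lung adenocarcinoma cells under basal conditions with no added stimulus; test concentration not given here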
Lefty1 = Lefty1 protein binding to printed compounds – biochemical, small-molecule microarray, 635/667 nm fluorescence, primary screen (AID 1139); settings: fluorescence 635/667, higher = more signal
[16] = test system: wheat germ agglutinin (Triticum aestivum), Alexa647-labelled; test: Alexa647-WGA lectin binding to printed small molecules – biochemical, small-molecule microarray, 635/667 nm fluorescence, artefact control for SMM control-protein annotation, profiling panel (AID 1140); settings: WGA-A647 binding, 635 nm fluorescence, higher = more signal;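 further: score merges 667 nm feature emission with signal to noise over triplicate slides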
[17] = target: Luciferin 4-monooxygenase (Photinus pyralis) (UniProt P08659); test: inhibition of purified Photinus pyralis luciferase – biochemical, luminescence, purified enzyme, 2006 set, primary screen (AID 1141); settings: purified firefly luciferase, SteadyGlo luminescence, 30 min; higher = more signal, called active from +8 up or from −8 down;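 further: cell-free assay with purified firefly luciferase at 100 ng per well in PBS; test concentration not given here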
Sequence of Luciferin 4-monooxygenase (Photinus pyralis) (P08659 whole entry, looked up): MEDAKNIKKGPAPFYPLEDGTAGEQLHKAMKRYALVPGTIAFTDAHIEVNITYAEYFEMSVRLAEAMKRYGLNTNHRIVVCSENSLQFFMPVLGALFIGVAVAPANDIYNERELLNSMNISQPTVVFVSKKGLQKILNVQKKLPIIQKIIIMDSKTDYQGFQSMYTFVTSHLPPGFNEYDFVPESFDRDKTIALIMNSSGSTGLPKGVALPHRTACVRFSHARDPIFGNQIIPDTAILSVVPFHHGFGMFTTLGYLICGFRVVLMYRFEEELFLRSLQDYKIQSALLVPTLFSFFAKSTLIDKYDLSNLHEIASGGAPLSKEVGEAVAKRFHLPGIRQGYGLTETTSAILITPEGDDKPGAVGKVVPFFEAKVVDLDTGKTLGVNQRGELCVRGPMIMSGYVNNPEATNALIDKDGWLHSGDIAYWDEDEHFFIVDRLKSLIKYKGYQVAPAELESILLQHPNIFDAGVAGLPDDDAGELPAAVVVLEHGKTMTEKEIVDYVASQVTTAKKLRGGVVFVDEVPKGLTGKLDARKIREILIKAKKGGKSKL

Sequence of Fibroblast growth factor 2 (Homo sapiens) (P09038 whole entry, looked up): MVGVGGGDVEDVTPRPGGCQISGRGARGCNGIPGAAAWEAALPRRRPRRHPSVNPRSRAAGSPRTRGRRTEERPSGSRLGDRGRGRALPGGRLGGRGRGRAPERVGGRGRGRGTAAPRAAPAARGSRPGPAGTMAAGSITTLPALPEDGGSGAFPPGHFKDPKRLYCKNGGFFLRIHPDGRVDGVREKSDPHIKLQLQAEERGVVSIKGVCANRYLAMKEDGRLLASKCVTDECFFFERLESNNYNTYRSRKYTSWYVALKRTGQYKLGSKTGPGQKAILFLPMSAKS
Sequence of Focal adhesion kinase 1 (Homo sapiens) (Q05397 whole entry, looked up): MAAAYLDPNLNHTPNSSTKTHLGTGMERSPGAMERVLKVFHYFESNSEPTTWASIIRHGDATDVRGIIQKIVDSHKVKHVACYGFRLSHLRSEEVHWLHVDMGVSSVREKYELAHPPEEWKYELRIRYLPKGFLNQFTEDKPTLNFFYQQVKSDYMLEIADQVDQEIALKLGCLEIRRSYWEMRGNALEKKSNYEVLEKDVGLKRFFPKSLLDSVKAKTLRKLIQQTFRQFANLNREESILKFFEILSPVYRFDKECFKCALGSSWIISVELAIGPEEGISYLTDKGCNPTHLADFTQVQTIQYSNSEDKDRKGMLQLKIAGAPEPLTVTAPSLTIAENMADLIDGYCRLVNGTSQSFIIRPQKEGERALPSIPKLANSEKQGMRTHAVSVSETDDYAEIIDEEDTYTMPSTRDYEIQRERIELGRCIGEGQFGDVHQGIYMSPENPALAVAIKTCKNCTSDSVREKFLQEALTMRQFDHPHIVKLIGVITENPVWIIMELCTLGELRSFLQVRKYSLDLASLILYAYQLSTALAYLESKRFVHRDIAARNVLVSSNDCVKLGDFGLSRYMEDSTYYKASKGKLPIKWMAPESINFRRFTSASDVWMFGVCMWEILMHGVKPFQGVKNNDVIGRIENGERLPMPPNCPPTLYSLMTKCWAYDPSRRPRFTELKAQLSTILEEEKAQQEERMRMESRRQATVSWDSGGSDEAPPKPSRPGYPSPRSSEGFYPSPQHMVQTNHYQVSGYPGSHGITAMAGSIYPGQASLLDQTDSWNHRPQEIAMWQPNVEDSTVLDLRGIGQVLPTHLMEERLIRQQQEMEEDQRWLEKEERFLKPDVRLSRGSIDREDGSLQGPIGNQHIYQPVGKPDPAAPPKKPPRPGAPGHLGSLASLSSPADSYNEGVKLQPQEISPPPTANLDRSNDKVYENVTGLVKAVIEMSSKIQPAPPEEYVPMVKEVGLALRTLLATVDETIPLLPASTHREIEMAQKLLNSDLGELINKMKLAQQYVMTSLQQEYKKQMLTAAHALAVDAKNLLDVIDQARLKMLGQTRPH
Sequence of Albumin (Bos taurus) (P02769 whole entry, looked up): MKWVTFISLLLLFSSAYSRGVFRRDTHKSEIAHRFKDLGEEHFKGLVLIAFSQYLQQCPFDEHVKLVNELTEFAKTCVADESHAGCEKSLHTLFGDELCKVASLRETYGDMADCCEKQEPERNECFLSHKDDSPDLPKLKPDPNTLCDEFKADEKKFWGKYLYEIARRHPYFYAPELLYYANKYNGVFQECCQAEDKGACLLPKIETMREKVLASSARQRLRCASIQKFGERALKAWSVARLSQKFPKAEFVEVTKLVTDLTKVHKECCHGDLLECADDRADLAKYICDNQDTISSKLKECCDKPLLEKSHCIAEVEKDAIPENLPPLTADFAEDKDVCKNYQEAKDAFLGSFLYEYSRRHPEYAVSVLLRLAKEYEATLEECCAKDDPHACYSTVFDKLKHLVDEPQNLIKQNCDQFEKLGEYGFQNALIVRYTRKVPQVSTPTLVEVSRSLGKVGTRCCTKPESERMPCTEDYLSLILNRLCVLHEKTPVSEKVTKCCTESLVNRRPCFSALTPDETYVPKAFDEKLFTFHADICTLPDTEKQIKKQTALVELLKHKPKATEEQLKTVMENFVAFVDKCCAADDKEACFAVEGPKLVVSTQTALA
Sequence of Follistatin (Homo sapiens) (P19883 whole entry, looked up): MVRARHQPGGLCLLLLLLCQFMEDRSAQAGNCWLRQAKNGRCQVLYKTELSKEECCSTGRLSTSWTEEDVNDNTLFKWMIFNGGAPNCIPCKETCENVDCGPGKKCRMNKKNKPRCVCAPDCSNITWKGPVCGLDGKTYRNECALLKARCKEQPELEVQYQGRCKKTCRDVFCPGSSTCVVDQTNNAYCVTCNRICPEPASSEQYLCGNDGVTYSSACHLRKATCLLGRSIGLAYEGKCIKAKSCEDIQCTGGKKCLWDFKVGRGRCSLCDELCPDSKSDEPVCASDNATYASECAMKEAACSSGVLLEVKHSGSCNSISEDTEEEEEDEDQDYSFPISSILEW
Sequence of Concanavalin-A (Canavalia ensiformis) (P02866 whole entry, looked up): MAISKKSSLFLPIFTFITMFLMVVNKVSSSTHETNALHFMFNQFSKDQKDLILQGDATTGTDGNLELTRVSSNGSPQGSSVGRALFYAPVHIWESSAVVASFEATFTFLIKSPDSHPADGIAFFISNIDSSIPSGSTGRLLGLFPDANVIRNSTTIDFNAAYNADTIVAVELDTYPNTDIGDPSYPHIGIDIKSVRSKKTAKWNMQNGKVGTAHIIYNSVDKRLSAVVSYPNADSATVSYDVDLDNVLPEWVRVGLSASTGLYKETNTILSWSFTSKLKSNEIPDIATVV

Row | SMILES | composite z-score (Albumin (Bos taurus)) | composite Z-score [1] | composite z-score [2] | composite z-score [3] | composite z-score [4] | composite z-score [5] | composite z-score [6] | composite z-score (Sam68 (KHDRBS1)) | composite z-score [7] | composite z-score [8] | composite z-score [9] | composite z-score [10] | composite z-score [11] | composite z-score [12] | composite z-score [13] | composite z-score [14] | z-score [15] | composite z-score (Lefty1) | composite z-score [16] | z-score [17]
1 | CCN1C(=O)[C@H]2[C@H]3[C@H](O)[C@H](O)CC(=NOCC(C)C)[C@H]3CC[C@H]2C1=O | -0.369 | -0.14 (inactive) | 0.108 | -0.204 | -0.15 | -0.302 | 0.0041 | 0.0597 | 0.843 | -0.238 | 0.341 | 0.551 | -0.0956 | -0.326 | 0.818 | 0.4 | -0.087 | 0.717 | -0.312 | 0.404 (inactive)
2 | CCCNC(=O)OC[C@H]1O[C@H](CCON=C2C[C@@H](O)[C@@H](O)[C@@H]3[C@@H]4C(=O)N(CC)C(=O)[C@@H]4CC[C@@H]23)C=C[C@@H]1Oc1ccc(OC)cc1 | 0.148 | -0.477 (inactive) | 0.217 | -0.136 | 0.575 | 0.572 | 0.73 | 1.32 | 0.929 | 0.728 | 1.44 | 0.94 | 0.158 | 0.946 | 1.14 | 0.622 | -0.517 | 1.3 | 0.697 | 0.321 (inactive)
3 | CC(C)=NO[C@@H](C)c1cn([C@H](CO)Cc2ccccc2)nn1 | 0.015 | 0.374 (inactive) | 0.145 | -0.0375 | 0.138 | 0.398 | 0.224 | 0.863 | 0.655 | 0.65 | 0.554 | 0.598 | -0.17 | 0.17 | 0.238 | 0.239 | -0.0312 | 0.542 | 0.237 | -2 (inactive)
4 | CCOC(=O)CCN1C(=O)[C@H]2[C@H]3[C@H](O)[C@H](O)CC(=NOCC=C(C)CCC=C(C)C)[C@H]3CC[C@H]2C1=O | -0.269 | -0.113 (inactive) | 0.179 | -0.167 | -0.276 | -0.405 | -0.192 | 0.458 | -0.178 | 0.116 | -1.12 | -0.251 | -0.0341 | -0.161 | -0.975 | 0.404 | 0.64 | -0.893 | -0.503 | 0.0499 (inactive)
5 | CCN1C(=O)[C@H]2[C@H]3[C@H](O)[C@H](O)CC(=NO[C@H](C)c4cn([C@H](CO)Cc5ccccc5)nn4)[C@@H]3CC[C@H]2C1=O | 0.818 | 0.444 (inactive) | 0.0539 | -0.135 | 0.412 | 0.785 | 1.39 | 1.1 | -0.0064 | 1.05 | 3.76 | 1.07 | 0.454 | 0.932 | 0.758 | 0.474 | -0.00321 | 0.734 | 1.15 | 0.275 (inactive)
6 | CC(CCC(=O)OC[C@H]1O[C@H](C#Cc2ccccc2)C=C[C@@H]1Oc1ccc(C)cc1)=NOC(C)CN1CCCCc2nc(C)c(C)cc21 (stereo not given in full) | 0.473 | 1.48 (inactive) | -0.0377 | 0.161 | 0.346 | 0.938 | 0.214 | 0.313 | -0.168 | -0.207 | -0.578 | 0.203 | 0.603 | -0.626 | -0.463 | -0.426 | 0.856 | -0.034 | 0.222 | 1.08 (inactive)
7 | C=CC[C@@H]1C=C[C@H](ON=CC[C@@H]2C=C[C@H](OC(C)=O)[C@@H](COC(C)=O)O2)[C@@H](CO)O1 | 0.0919 | -0.0027 (inactive) | 0.164 | 0.0219 | 0.197 | 0.312 | 0.0839 | 1.29 | 0.441 | 0.823 | 1.37 | 0.915 | -0.0825 | 0.991 | 0.538 | 0.945 | -0.0536 | 0.918 | 0.566 | 0.328 (inactive)
8 | CO[C@@H]1COC(=O)CC=C[C@H](C)[C@H](OC)COC(=O)[C@@H]2CCCN2C(=O)CC=C[C@H]1C | -0.568 | 0.598 (inactive) | -0.116 | -0.154 | -0.623 | -0.301 | 0.569 | 0.442 | 1.44 | -0.371 | -0.51 | -0.838 | -0.226 | -2.24 | 1.38 | 1.69 | -0.213 | 1.45 | -1.11 | -0.577 (inactive)
9 | CCN1C(=O)[C@H]2[C@H]3[C@H](O)[C@H](O)CC(=NO[C@H](C)c4cn([C@@H]5COC[C@H]5O)nn4)[C@@H]3CC[C@H]2C1=O | 0.0418 | -0.115 (inactive) | -0.0948 | -0.04 | -0.281 | 0.151 | -0.0932 | 0.126 | 0.244 | -0.0703 | -1.33 | -0.0712 | 0.339 | 0.178 | -0.537 | 0.092 | -0.444 | 0.371 | -0.215 | 0.846 (inactive)
10 | CC(=O)OC[C@H]1O[C@@H](ON=C(C)C)[C@H](OC(C)=O)[C@@H](OC(C)=O)[C@@H]1OC(C)=O | -0.727 | -1.02 (inactive) | -0.0178 | -0.0272 | -0.755 | -0.775 | 0.694 | -0.743 | -0.736 | -1.09 | 0.759 | -1.41 | -0.242 | -0.515 | -1.27 | -0.109 | -0.191 | -1.03 | -0.88 | 0.316 (inactive)
11 | CC(CCN1CCCc2nc(C)c(C)cc21)=NOC[C@@H](O)COCc1ccco1 | -1.47 | 5.36 (inactive) | 1.67 | 0.826 | -0.702 | 1.37 | 0.602 | -0.109 | 1.58 | -1.09 | 0.215 | -2.13 | 2.27 | -2.04 | 1.55 | 2.19 | 0.694 | 1.86 | -0.949 | -1.59 (inactive)
